Structures are written as SMILES. Values without a mark were called inactive. The source made the active and inactive calls.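 Rule for the calls: active = blocks over 70% of labeled estradiol binding at 10 µM, or over a set limit at 100 nM; inactive = the rest.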

For this assay, the target named is Estrogen receptor beta (Homo sapiens) (UniProt Q92731). Nature of the assay: displacement of fluorescent estrogen from ERbeta – cell-based, Cos7 ERbeta-GFP, flow cytometry, primary screen (AID 1210).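 Note: 0% = DMSO vehicle wells and 100% = complete loss of labeled estradiol signal.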 As to conditions: fluorescent estrogen binding, at 10 µM, active compounds read high. For orientation: A flow cytometer gives signals particle by particle.
Chain of Estrogen receptor beta (Homo sapiens) (Q92731 whole entry, looked up): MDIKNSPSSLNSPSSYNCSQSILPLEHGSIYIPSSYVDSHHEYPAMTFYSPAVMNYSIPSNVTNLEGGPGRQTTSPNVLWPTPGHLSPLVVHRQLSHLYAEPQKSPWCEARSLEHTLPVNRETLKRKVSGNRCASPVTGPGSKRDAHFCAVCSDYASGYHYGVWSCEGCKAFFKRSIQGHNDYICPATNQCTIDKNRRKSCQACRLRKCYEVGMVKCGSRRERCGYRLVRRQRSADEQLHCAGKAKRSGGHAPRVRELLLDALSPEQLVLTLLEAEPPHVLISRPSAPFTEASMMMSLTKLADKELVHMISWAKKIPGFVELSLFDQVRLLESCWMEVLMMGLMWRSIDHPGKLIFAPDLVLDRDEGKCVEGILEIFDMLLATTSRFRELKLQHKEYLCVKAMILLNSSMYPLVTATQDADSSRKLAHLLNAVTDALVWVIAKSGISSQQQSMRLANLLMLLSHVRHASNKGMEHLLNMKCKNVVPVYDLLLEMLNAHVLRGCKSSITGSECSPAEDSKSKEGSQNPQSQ
Regarding `COCc1cc(=O)n2c(-c3ccc(C)cc3)n[nH]c2n1`, the inhibition – broadly, the change of the read-out against control, counted positive when it falls – is 12%.

As for `CCOc1ccc(C2C3=C(Nc4nc(N)[nH]c(=O)c42)c2ccccc2C3=O)cc1` (centres undefined), the inhibition is 22%.

Turning to `COc1cc2c3c(c1)/C(=C1/SC(NC(C)=O)=NC1=O)C(=O)N3C(C)(C)C=C2C`, the inhibition was 37%.

Turning to `Cc1cc(C(=O)Nc2sc3c(c2C#N)CCC3)no1`, the inhibition is 46%.

As for `CCCc1nc2sc3ccccc3c(=O)c2c(=O)n1Cc1ccco1`, the inhibition was 21%.

For the compound `O=C(c1cc2ncc(Br)cn2n1)N1CCOCC1`, the inhibition was 68%.

Turning to `C/C(N)=C(/C#N)C(=O)CSc1nnc(Cc2ccccc2F)n1N`, the inhibition was 22%.

For `Cc1ccc(N=Cc2c(O)n(-c3ccc4c(c3)OCO4)c(=O)c3ccccc23)cc1`, the inhibition is 15%.

As for `COc1cc(NC(=O)COc2ccc(-n3cnnn3)cc2)c(OC)cc1Cl`, the inhibition was 61%.

As to `CC(C)(C)c1nnc2sc(SC/C(O)=C(\C#N)c3nc4ccccc4[nH]3)nn2c1=O`, the inhibition was 31%.

As for `COc1ccc(C2C=C(c3ccc(Cl)cc3)Nc3nc(NC(C)=O)nn32)cc1` (centres undefined), the inhibition is 16%.

Take `O=C1C=CC(O)(c2cc(=O)c3c(O)cc(O)cc3o2)C=C1`: the inhibition is 29%.

In the case of `O=c1[nH]c(N/N=C/c2ccc(O)cc2)nc2ccccc12`, the inhibition was 34%.

Consider `Cn1nnnc1SCC(=O)Nc1nc(-c2ccccc2)c(-c2ccccc2)o1`, for which the inhibition is 39%.

With `CCCCCc1nnc(NC(=O)Cc2cccs2)s1`, the inhibition was 18%.

On to `O=C1C(c2ccnc3ccccc23)=C(O)c2ccccc21`, for which the inhibition is 60%.

As for `COc1cccc2cc3c(=O)n(-c4ccccc4)nc-3oc12`, the inhibition is 70%.

`C=C(C)CNC(=S)NNC(=O)CCn1c2cc(Cl)ccc2c2ccc(Cl)cc21`: the inhibition is 18%.

Take `CC(=O)c1sc2nc(SCC(=O)N3CCCCC3)[nH]c(=O)c2c1C`: the inhibition is 27%.

In the case of `Cc1nn(-c2ccccc2)c(Cl)c1/C=N/Nc1ccc(S(=O)(=O)Nc2ccccc2C(=O)O)cc1[N+](=O)[O-]`, the inhibition is 15%.

Turning to `Oc1ccc(C=Nc2ccc(N3CCOCC3)cc2)c(O)c1`, the inhibition was 51%.

As to `CC(=O)NC12CC3CC(C1)CC(C(=O)OCC(=O)Nc1ncc(Cl)c(C)c1Cl)(C3)C2`, the inhibition was 12%.

For the compound `COc1ccc(OC)c(C2Nc3c(Cl)ccc(C(=O)O)c3C3C=CCC32)c1` (centres undefined), the inhibition was 0%.

As to `O=C(CSc1ccc(Cl)cc1)c1ccco1`, the inhibition is 14%.

In the case of `O=C(c1cccc(F)c1)N1CCN(C(=O)c2cc3ncc(Br)cn3n2)CC1`, the inhibition is 26%.

With `CC(Cc1ccc(O)c(O)c1)C(C)Cc1ccc(O)c(O)c1` (centres undefined), the inhibition was 65%.

For the compound `O=C1c2ccccc2NC(c2ccc(O)cc2)N1/N=C/c1ccc(O)cc1` (centres undefined), the inhibition is 71% (active).

Turning to `COc1ccc(CNC(=O)c2cc(-c3cccs3)on2)cc1`, the inhibition was 39%.

In the case of `Cc1nc2sccn2c1-c1nc(-c2cc3ccccc3o2)cs1`, the inhibition is 43%.

For `C=CCn1c(COc2ccccc2F)nnc1SCC(=O)NC(=O)NCc1ccco1`, the inhibition is 24%.

As to `COc1ccc(-c2ccc(-c3noc(-c4cccs4)n3)c(OC)n2)cc1`, the inhibition is 63%.

For `Cc1cc(N)ccc1N=Nc1c(C)n(C)n(-c2ccccc2)c1=O`, the inhibition is 15%.

In the case of `O=C1c2ccccc2C(=O)N1CCCc1nc2ccccc2c(=O)n1CCCn1ccnc1`, the inhibition is 61%.

As to `Cc1oc(-c2ccc(Cl)cc2)cc1-c1nn2c(-c3ccoc3C)nnc2s1`, the inhibition was 57%.

Regarding `Cc1ccc(C(=O)ONc2ccc(N=NC(=O)c3ccccc3O)cc2)cc1`, the inhibition was 58%.

In the case of `Clc1ccc2c(c1)[C@H]1OCC[C@H]1[C@@H](c1ccco1)N2`, the inhibition is 0%.

For the compound `O=C1CC(=O)N2N=C(c3ccc([N+](=O)[O-])cc3)SC2=N1`, the inhibition was 45%.

In the case of `Cc1cc(-c2nnc3sc(-c4ccc(Cl)cc4Cl)nn23)n[nH]1`, the inhibition is 32%.

Consider `Cc1cc(=O)[nH]c(SCC(=O)NCc2ccco2)n1`, for which the inhibition is 59%.

The record behind these values is PubChem BioAssay AID1210 (NMMLSC, 2008).
